Experimental data reported in PubChem BioAssay (Tox21).
Several values for one entry are separate records, joined by “and”; a condition that tells them apart may be missing. Equal values may be shown once. Results filed as inconclusive are left out. Activity calls are given as the source filed them. The call rests on the fitted dose curve; in most records, active means well fitted curve in the direction sought with a large enough effect in the repeat runs; inconclusive means weak or mixed curves; inactive means no such curve, though single readings can be large; an effect the other way counts as inactive or inconclusive.

What was measured:
[1] = qHTS RealTime-Glo MT Cell Viability Assay in HepG2 cells - 24 hour (AID 1224867); further: nearly all actives have a fitted effect of over 50% in size
Outline: (§1)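 Cell number in HepG2 cultures estimated from NanoLuc luminescence generated by metabolic reduction of a prosubstrate by living cells. The homogeneous, nonlytic format allowed repeated reads at 0, 8, 16, 24, 32 and 40 h of compound exposure.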

[2] = A CellTox Green Cytotoxicity Assay to monitor cytotoxicity in HEK293 cells - 0 hour (AID 1224869); further: nearly all actives have a fitted effect of over 50% in size
Outline: (§2)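 Cytotoxicity was tracked continuously in HEK293 cells by a DNA-binding dye excluded from viable cells. Compounds were transferred in DMSO 5 h after seeding; fluorescence was recorded at intervals up to 40 h.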

[3] = qHTS RealTime-Glo MT Cell Viability Assay in HepG2 cells - 40 hour (AID 1224870); further: nearly all actives have a fitted effect of over 50% in size
Outline: (§3)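 HepG2 cells mixed with RealTime-Glo MT reagents (NanoLuc plus cell-permeant prosubstrate) were seeded at 600 cells/well, incubated 5 h at 37 C/5% CO2, then pinned with compounds in DMSO; nonlytic luminescence tracked viability during 40 h treatment.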

[4] = A CellTox Green Cytotoxicity Assay to monitor cytotoxicity in HEK293 cells - 40 hour (AID 1224871); further: nearly all actives have a fitted effect of over 45% in size
Outline: as §2

[5] = qHTS RealTime-Glo MT Cell Viability Assay in HEK293 cells - 16 hour (AID 1224872); further: top concentration of the series differs between compounds; nearly all actives have a fitted effect of over 50% in size
Outline: (§4)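 Homogeneous bioluminescent viability format in HEK293 cells (600 cells/well). Following 5 h at 37 C/5% CO2, 23 nL compound was pintooled; the signal was measured repeatedly during 40 h incubation.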

[6] = qHTS RealTime-Glo MT Cell Viability Assay in HepG2 cells - 8 hour (AID 1224873); further: nearly all actives have a fitted effect of over 55% in size
Outline: as §3

[7] = qHTS RealTime-Glo MT Cell Viability Assay in HEK293 cells - 40 hour (AID 1224874); settings: RealTime-Glo luminescence; max response: hits give low values; further: nearly all actives have a fitted effect of over 50% in size
Outline: (§5)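 Nonlytic bioluminescent viability monitoring. HEK293 at 600 cells/well with reagent; 5 h settle; compound transfer by pintool; plates held at 37 C and read at set time points.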

[8] = A CellTox Green Cytotoxicity Assay to monitor cytotoxicity in HEK293 cells - 24 hour (AID 1224875); further: series mostly up to about 77 µM; nearly all actives have a fitted effect of over 45% in size
Outline: as §2

[9] = qHTS RealTime-Glo MT Cell Viability Assay in HepG2 cells - 32 hour (AID 1224877); further: nearly all actives have a fitted effect of over 55% in size
Outline: as §1

[10] = A CellTox Green Cytotoxicity Assay to monitor cytotoxicity in HepG2 cells - 24 hour (AID 1224878); further: nearly all actives have a fitted effect of over 45% in size
Outline: (§6)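 Real-time, homogeneous cytotoxicity readout: dead-cell DNA staining by CellTox Green in HepG2 monolayers, fluorescence measured at timed intervals up to 40 h of continuous compound exposure.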

[11] = A CellTox Green Cytotoxicity Assay to monitor cytotoxicity in HepG2 cells - 40 hour (AID 1224879); further: nearly all actives have a fitted effect of over 40% in size
Outline: as §6

[12] = qHTS RealTime-Glo MT Cell Viability Assay in HEK293 cells - 0 hour (AID 1224880); further: top concentration of the series differs between compounds; nearly all actives have a fitted effect of over 45% in size
Outline: as §5

[13] = A CellTox Green Cytotoxicity Assay to monitor cytotoxicity in HepG2 cells - 0 hour (AID 1224882); further: nearly all actives have a fitted effect of over 35% in size
Outline: as §6

[14] = A CellTox Green Cytotoxicity Assay to monitor cytotoxicity in HepG2 cells - 32 hour (AID 1224883); further: nearly all actives have a fitted effect of over 50% in size
Outline: as §6

[15] = A CellTox Green Cytotoxicity Assay to monitor cytotoxicity in HEK293 cells - 8 hour (AID 1224884); further: nearly all actives have a fitted effect of over 35% in size
Outline: as §2

[16] = qHTS RealTime-Glo MT Cell Viability Assay in HEK293 cells - 32 hour (AID 1224868)
Outline: as §4

[17] = A CellTox Green Cytotoxicity Assay to monitor cytotoxicity in HepG2 cells - 16 hour (AID 1224876); further: nearly all actives have a fitted effect of over 45% in size
Outline: as §6

[18] = A CellTox Green Cytotoxicity Assay to monitor cytotoxicity in HEK293 cells - 32 hour (AID 1224881); further: nearly all actives have a fitted effect of over 40% in size
Outline: as §2
On the % scale 0 is the no-effect control and ±100 the full control effect.

c1ccc(OCCOc2ccccc2)cc1
inactive: outcome [1] | outcome [2] | outcome [3] | Potency [4] | Potency [5] | outcome [6] | max response [7] -0.0252% and -0.384% | Potency [8] | outcome [9] | Potency [10] | Potency [11] | Potency [12] | outcome [13] | Potency [14] | outcome [15]

CN(C)CCC(c1ccccc1)c1ccccn1 (configuration not stated)
inactive: Potency [16] | outcome [3] | Potency [4] | Potency [5] | outcome [6] | max response [7] 7.85% and 1.55% | Potency [8] | Potency [17] | outcome [9] | Potency [10] | Potency [11] | Potency [12] | Potency [18] | outcome [13] | Potency [14] | outcome [15]

CCN(CC)c1ccc(C(=O)c2ccccc2C(=O)O)c(O)c1
inactive: outcome [1] | outcome [2] | outcome [3] | Potency [4] | Potency [5] | outcome [6] | max response [7] -1.39% and 2.11% | Potency [8] | outcome [9] | Potency [10] | Potency [11] | Potency [12] | outcome [13] | Potency [14] | outcome [15]

c1c[nH]cn1
inactive: Potency [16] | outcome [3] | Potency [4] | Potency [5] | outcome [6] | max response [7] 11.4% and 19.2% | Potency [8] | Potency [17] | outcome [9] | Potency [10] | Potency [11] | Potency [12] | Potency [18] | outcome [13] | Potency [14] | outcome [15]

CCCCCC1=CCCC1=O
inactive: outcome [1] | outcome [3] | Potency [4] | Potency [5] | outcome [6] | max response [7] 5.34% and -3.52% | Potency [8] | outcome [9] | Potency [10] | Potency [11] | Potency [12] | outcome [13] | Potency [14] | outcome [15]

CCCC(C)=O
inactive: Potency [16] | outcome [2] | outcome [3] | Potency [4] | Potency [5] | outcome [6] | max response [7] 3.18% and 6.23% | Potency [8] | outcome [9] | Potency [10] | Potency [12] | outcome [13] | Potency [14] | outcome [15]

CCCCOC(=O)COc1ccc(Cl)cc1Cl
inactive: Potency [16] | outcome [2] | outcome [3] | Potency [4] | Potency [5] | outcome [6] | max response [7] -3.14% and 1.1% | Potency [8] | Potency [17] | outcome [9] | Potency [10] | Potency [11] | Potency [12] | Potency [18] | outcome [13] | Potency [14] | outcome [15]
